# Source: PubChem BioAssay
# Where “and” joins values, the source holds several entries; their conditions need not be identical. Equal entries are not always repeated. Inconclusive results are not listed. Where a structure was tested more than once in an assay, its records may differ in their call. Calls of active or inactive are those of the source. Unless noted, the rule behind the calls is not given here.
# Legend:
# [1] = kinase inhibitors against Plasmodium liver-stage infection, cell-based, known kinase inhibitor set, luminescence, hepatoma host viability (AID 624392); details: Plasmodium liver stage in hepatoma cells, luciferase luminescence, concentration not given here; liver cell % of control: measured here: host liver cell viability; parasite % of control: stronger effect = lower value;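 note: infected cells incubated roughly two days before readout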
# [2] = modulators of glucocorticoid suppression of NF-kB, cell-based, luciferase, IL-1B stimulus, dexamethasone (AID 624486); details: NF-kB luciferase reporter, IL-1B + dexamethasone, luminescence; percent of negative control (+Dex): actives lie on both sides, concentration not given here; z-score: measured here: IL-1B alone, no Dex;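 for percent of negative control (+Dex): 100% = mean signal of vehicle control wells on the plate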
# [3] = kinase inhibitors altering Pseudomonas killing of worms, whole organism (AID 651566);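 note: tested at 14 µM; sign flipped so higher z means a lower ratio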; details: C. elegans killed by P. aeruginosa, survival ratio
# [4] = activators of macrophage pro-inflammatory response, cell-based, murine, luminescence (AID 652131); details: murine macrophage pro-inflammatory reporter, stronger effect = higher value
# [5] = molecular target: Cellular tumor antigen p53 (Homo sapiens) (UniProt P04637); test: kinase inhibitors altering GFP-p53 stability in HPV16-positive cells, imaging, known kinase inhibitor set, EGFP/DsRed ratio (AID 1053116); details: stronger effect = higher value; EGFP object count: measured here: GFP-p53 positive objects count;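 note: cells exposed to compounds for 24 h at 37 °C before reading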
# Chain of Cellular tumor antigen p53 (Homo sapiens) (P04637 whole entry, looked up): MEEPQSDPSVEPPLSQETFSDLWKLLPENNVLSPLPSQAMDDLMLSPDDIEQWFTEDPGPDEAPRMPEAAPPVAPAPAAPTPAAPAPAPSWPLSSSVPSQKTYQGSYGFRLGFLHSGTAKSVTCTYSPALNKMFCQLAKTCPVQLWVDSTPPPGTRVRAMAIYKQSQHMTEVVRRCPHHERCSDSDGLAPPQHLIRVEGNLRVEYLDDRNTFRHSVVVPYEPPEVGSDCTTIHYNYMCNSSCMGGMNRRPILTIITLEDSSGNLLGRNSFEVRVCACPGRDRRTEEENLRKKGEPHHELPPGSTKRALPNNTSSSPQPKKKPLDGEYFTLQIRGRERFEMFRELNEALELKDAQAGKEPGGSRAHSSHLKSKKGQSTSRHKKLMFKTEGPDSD
# [6] = IRF3 reporter activation in THP-1 macrophages, cell-based, PMA-stimulated THP-1, luminescence (AID 1053176); details: PMA-differentiated THP-1, IRF3 reporter luminescence; stronger effect = higher value
# [7] = survival rescue of mitochondrial mutant cells in low glucose, primary screen, MELAS cybrids, Rieske KO mouse fibroblasts, CellTiter-Glo (AID 1508586;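 active = mean z-score across replicates of 1.96 or higher in either the MELAS or the Rieske mutant cell line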;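 note: z relative to plate mean and SD of compound and empty wells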)
# [8] = sensitizers of A549 cells to miR-34 induction, primary screen, imaging, A549 dox-inducible miR-34, nuclei and caspase counts (AID 1347080;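 active = compounds whose cell count with miR-34 switched on is under 0.7 times the count with it off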); details: A549 miR-34 inducible, Hoechst nuclei count, 48 h
# [9] = viability rescue of complex I mutant cybrids, primary screen, cell-based, galactose medium, ATP luminescence (AID 1645843;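 active = z-score of at least 1.8 in each of two replicates, scored against plate mean and spread of sample wells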;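 note: positive z means more ATP and so rescue of galactose-driven cybrid death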); details: complex I mutant cybrid cells, 72 h, stronger effect = higher value
# [10] = liver-stage malaria parasite growth inhibition, primary screen, cell-based, HepG2, luciferase luminescence, HepG2 viability (AID 624349; in the data active = parasite load remaining mostly below about 12%, no sharp cut-off; inactive = mostly above about 10%;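 note: 100% = mean of DMSO negative control wells on the same plate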); details: P. berghei liver stage in HepG2, luciferase luminescence, concentration not given here; parasite load remaining: stronger effect = lower value; viability: measured here: HepG2 viability without parasites
# [11] = growth inhibition of DIPG glioma cells, dose response, cell-based, SU-DIPG-XVII, MIPE5.0, CellTiter-Glo, qHTS (AID 1347060; cut-off not given, nearly all actives have AC50 up to about 26 µM;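 note: cells exposed to compound for 48 hours before viability readout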); details: SU-DIPG-XVII viability, CellTiter-Glo ATP luminescence
# [12] = viability loss in pontine glioma line – cell-based, SU-DIPG-XXV, MIPE5.0, CellTiter-Glo, qHTS, dose response (AID 1347065; cut-off not given, nearly all actives have AC50 up to about 26 µM;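 note: cells exposed to compound for 48 hours before ATP readout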); details: CellTiter-Glo ATP luminescence
# [13] = SU-DIPG-XXV glioma cell viability, MIPE5.0 library, qHTS (AID 1347068; cut-off not given, nearly all actives have IC50 up to about 30 µM;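 note: cells exposed to compound for 48 hours before viability readout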)
# [14] = MELAS cybrid survival, CellTiter-Glo 48 h, stronger effect = higher value
# [15] = Rieske KO mouse fibroblast survival, CellTiter-Glo 72 h
# [16] = stronger effect = lower value, cell number ratio, induced over uninduced
# [17] = measured here: relative caspase fold change +Dox/-Dox
# [18] = measured here: total cells with miR-34 induction, stronger effect = lower value
# [19] = measured here: total cells without miR-34 induction
smiles,measurement,setting,value
Nc1ncnc2occ(-c3ccc(NC(=O)Nc4cc(C(F)(F)F)ccc4F)cc3)c12,liver cell % of control,[1],62.2% and 49.5%
same,parasite % of control,[1],12.5% (inactive) and 10.2% (inactive)
same,percent of negative control (+Dex),[2],62.5% (inactive) and 72.5% (inactive)
same,z-score,[2],-4.27 and -2.6
same,z-score,[3],-0.79 (inactive) and 0.505 (inactive)
same,z-score,[4],0.268 (inactive) and -0.714 (inactive)
same,EGFP object count,[5],2 and 1
same,EGFP/DsRed ratio,[5],0.017 (inactive) and 0.0224 (inactive)
same,fraction signal,[6],-0.0025 (inactive) and -0.0215 (inactive)
same,z-score,[7]; [14],0.841 (inactive) and 3.25 (active)
same,z-score,[7]; [15],-0.123 and -0.164
N#Cc1c(NC(=O)c2ccccc2F)sc2c1CCCC2,liver cell % of control,[1],160%
same,parasite % of control,[1],60.7% (inactive)
same,percent of negative control (+Dex),[2],282% (active)
same,z-score,[2],14.4
same,z-score,[3],0.24 (inactive)
same,z-score,[4],2.53 (inactive)
same,EGFP object count,[5],0
same,EGFP/DsRed ratio,[5],0 (inactive)
same,fraction signal,[6],-0.0035 (inactive)
same,fold change,[8]; [16],0.993 (inactive)
same,fold change,[8]; [17],0.12
same,cell count,[8]; [18],5190
same,cell count,[8]; [19],5220
same,z-score,[7]; [14],0.104 (inactive) and 0.195 (inactive)
same,z-score,[7]; [15],-0.249 and 0.00256
same,z-score,[9],0.305 (inactive)
Fc1ccc(-c2nc3n(c2-c2ccncc2)CCS3)cc1,parasite load remaining,[10],45.5% (inactive)
same,viability,[10],65.6%
same,liver cell % of control,[1],122%
same,parasite % of control,[1],126% (inactive)
same,percent of negative control (+Dex),[2],112% (inactive)
same,z-score,[2],2.42
same,z-score,[3],0.075 (inactive)
same,z-score,[4],2.76 (inactive)
same,EGFP object count,[5],4
same,EGFP/DsRed ratio,[5],0.154 (inactive)
same,fraction signal,[6],-0.0105 (inactive)
same,fold change,[8]; [16],0.866 (inactive)
same,fold change,[8]; [17],1.21
same,cell count,[8]; [18],4970
same,cell count,[8]; [19],5730
same,z-score,[7]; [14],1.07 (inactive)
same,z-score,[7]; [15],0.11
same,z-score,[9],-0.365 (inactive)
CN1C(=O)C(c2c[nH]c3ccccc23)=C(c2c[nH]c3ccccc23)C1=O,parasite load remaining,[10],34.8% (inactive)
same,viability,[10],125%
same,liver cell % of control,[1],87.4%
same,parasite % of control,[1],30.7% (inactive)
same,percent of negative control (+Dex),[2],96.5% (inactive)
same,z-score,[2],-0.615
same,EGFP object count,[5],3
same,EGFP/DsRed ratio,[5],0.0517 (inactive)
same,fraction signal,[6],-0.0095 (inactive)
same,fold change,[8]; [16],0.868 (inactive)
same,fold change,[8]; [17],1.05
same,cell count,[8]; [18],5070
same,cell count,[8]; [19],5840
Cc1cc(O)cc(C)c1/C=C/c1cncc(C(=O)OC(C)(C)C)c1,liver cell % of control,[1],60.8%
same,parasite % of control,[1],116% (inactive)
same,percent of negative control (+Dex),[2],100% (inactive)
same,z-score,[2],0.33
same,z-score,[3],0.75 (inactive)
same,z-score,[4],-0.067 (inactive)
same,EGFP object count,[5],34.5
same,EGFP/DsRed ratio,[5],0.559 (inactive)
same,fraction signal,[6],0.0035 (inactive)
same,z-score,[7]; [14],0.119 (inactive)
same,z-score,[7]; [15],-0.153
Cc1cccc(C2NNCC2c2ccc3ncccc3n2)n1 (stereo unspecified),liver cell % of control,[1],89.8%
same,parasite % of control,[1],104% (inactive)
same,percent of negative control (+Dex),[2],58.5% (inactive)
same,z-score,[2],-3.81
same,z-score,[3],0.465 (inactive)
same,z-score,[4],0.276 (inactive)
same,EGFP object count,[5],4
same,EGFP/DsRed ratio,[5],0.132 (inactive)
same,fraction signal,[6],0.0035 (inactive)
same,z-score,[7]; [14],0.0567 (inactive)
same,z-score,[7]; [15],-0.176
O=C1NC(=O)C(c2c[nH]c3ccccc23)=C1c1c[nH]c2ccccc12,parasite load remaining,[10],50.4% (inactive)
same,viability,[10],162%
same,liver cell % of control,[1],97.5%
same,parasite % of control,[1],26.7% (inactive)
same,percent of negative control (+Dex),[2],98% (inactive)
same,z-score,[2],-0.485
same,EGFP object count,[5],22.5
same,EGFP/DsRed ratio,[5],0.273 (inactive)
same,fraction signal,[6],-0.0025 (inactive)
same,AC50,[11],11.8 µM (active)
same,AC50,[12],18.6 µM (active)
same,IC50,[13],18.6 µM (active)
same,fold change,[8]; [16],1.26 (inactive)
same,fold change,[8]; [17],0.968
same,cell count,[8]; [18],5130
same,cell count,[8]; [19],4070
